Giardia killer = Small Molecules that selectively kill Giardia lamblia: qHTS. Giardia lamblia trophozoite viability. activity change, % at 7.66 µM, hits read low. 0.15% of 340,000 active. AID 540267, 2011; in the data active = activity change below about -80%; inconclusive = between about -30% and that limit;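 note: parasites exposed to compound for two days anaerobically before the ATP read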
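Compounds were tested on trophozoites seeded at 100 cells/well and held 48 hrs at 37 deg C anaerobically. An ATP-based luminescent kit measured the remaining live cells.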
IL-1B inflam inh = qHTS for Inhibitors of Inflammasome Signaling: IL-1-beta AlphaLISA Primary Screen | THP-1 LPS/ATP IL-1B secretion, AlphaLISA, 16 h; hits give low values | activity change, % at 57.5 µM | 4.7% of 360,000 active; in the data active = activity change below about -50%; inconclusive = mostly about -30% to -49%
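THP-1 cells pretreated 1 hr with compounds (up to 57.5 uM final), then stimulated with LPS (250 ng/mL final) plus ATP (1.25 mM final); secreted IL-1B measured by AlphaLISA after 16 hr, decreased signal indicating inhibition.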
DT40 TDP1 no CPT = qHTS for Inhibitors of human tyrosyl-DNA phosphodiesterase 1 (TDP1): qHTS in cells in absence of CPT; Potency, µM (doses to about 46.2 µM), most hits filed as inhibitors; DT40 Tdp1-/- hTDP1 cells, no CPT, ATP luminescence, 48 h; 15% of 420,000 active; AID 686978, 2013; note: nearly all actives have a fitted effect of over 55% in size
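Compound effects on proliferation are scored in DT40 Tdp1-/-;hTDP1 cells in the absence of CPT. ATP levels (CellTiter-Glo luminescence) are recorded after a ≥48 hr, 37 °C incubation.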
ELG1 DNA repair = qHTS screen for small molecules that inhibit ELG1-dependent DNA repair in human embryonic kidney (HEK293T) cells expressing luciferase-tagged ELG1 | Potency, µM (highest dose often 46.1 µM), usual class: inhibitors | HEK293T ELG1-luciferase reporter, luminescence, 16 h; DNA damage induced by 5-fluorouridine | 2.3% of 330,000 active; note: nearly all actives have a fitted effect of over 55% in size
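5-Fluorouridine DNA damage + compound/DMSO, 2,000 cells/well, 16 h, 37 °C/5% CO2. ONE-Glo, 30 min RT, luminescence. Readout = decrease in reporter signal.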
TDP1 block = qHTS Assay for Inhibitors of Tyrosyl-DNA Phosphodiesterase (TDP1); Tyrosyl-DNA phosphodiesterase 1 (Homo sapiens), Q9NUW8; recombinant TDP1, AlphaScreen DNA substrate cleavage; Potency, µM (series often up to 130 µM), actives largely listed as inhibitors; 0.28% of 350,000 active; AID 485290, 2010; note: nearly all actives have a fitted effect of over 40% in size
Target sequence (Q9NUW8 whole entry, looked up): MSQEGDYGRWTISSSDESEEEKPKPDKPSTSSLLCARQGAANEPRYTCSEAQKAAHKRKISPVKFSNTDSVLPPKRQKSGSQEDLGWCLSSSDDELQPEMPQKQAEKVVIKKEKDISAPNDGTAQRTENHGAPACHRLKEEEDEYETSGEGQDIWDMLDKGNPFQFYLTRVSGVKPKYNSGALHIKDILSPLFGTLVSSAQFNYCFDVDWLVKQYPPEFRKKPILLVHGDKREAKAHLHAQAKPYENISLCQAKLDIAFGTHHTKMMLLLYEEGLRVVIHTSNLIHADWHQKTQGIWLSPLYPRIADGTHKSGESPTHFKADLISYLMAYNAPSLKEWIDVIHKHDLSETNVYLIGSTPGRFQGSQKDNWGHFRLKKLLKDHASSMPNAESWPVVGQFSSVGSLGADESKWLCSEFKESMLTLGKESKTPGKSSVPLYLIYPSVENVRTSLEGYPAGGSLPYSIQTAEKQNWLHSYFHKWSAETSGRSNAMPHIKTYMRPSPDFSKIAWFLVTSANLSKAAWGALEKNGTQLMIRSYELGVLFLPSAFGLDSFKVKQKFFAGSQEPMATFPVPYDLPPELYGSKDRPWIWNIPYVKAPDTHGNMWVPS
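Tdp1 1 nM final; 15 min RT w/ cpd; substrate 15 nM, 5 min; beads 10 ug/ml, 10 min; AlphaScreen read. Neg ctrl: no enzyme.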
DT40 TDP1 CPT = qHTS for Inhibitors of human tyrosyl-DNA phosphodiesterase 1 (TDP1): qHTS in cells in presence of CPT | Potency, µM (titrated, usually from 46.2 µM), most hits filed as inhibitors | 12% of 420,000 active | chicken DT40 Tdp1-/-;hTDP1 cells + 20 nM CPT, ATP luminescence, 48 h | AID 686979, 2013; note: nearly all actives have a fitted effect of over 55% in size
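Chicken DT40 Tdp1-/- cells stably complemented with human TDP1 were seeded at 400 cells/well in medium containing 20 nM camptothecin, exposed to pin-transferred compounds, and grown at 37 °C for at least 48 hr. Viability was read as ATP luminescence.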
Numbers stand for hits; 0 = inactive; ? = inconclusive; - = not tested or not shown; [ ] = another dose, or the depositor's remark. Most compounds without a hit are left out; they make up all but 19% or so of the library. Unless noted, calls come from the whole dose curve; as a rule, active = well fitted curve in the direction sought with a large enough effect; inconclusive = small, poorly fitted or top-dose-only effect, or another doubt; inactive = no such curve, though single readings can be large; an effect the other way counts as inactive or inconclusive.

SMILES	Giardia killer	IL-1B inflam inh	DT40 TDP1 no CPT	ELG1 DNA repair	TDP1 block	DT40 TDP1 CPT
CCOC(=O)[C@]12CCC=C1N(Cc1ccc(Cl)cc1Cl)C(=O)[C@H](CC(=O)NCc1ccccc1)C2	-	-63.5	23.1µM	-	-	?
CC[n+]1c(C)sc2sc3ccccc3c21	-	-	-	0	0	-
CC1CCN(S(=O)(=O)c2cccc(-c3nnc(-c4cccnc4)o3)c2)CC1	0	0	0	0	0	0
Cc1nn(Cc2c(F)c(F)c(F)c(F)c2F)c(C)c1NC(=O)c1cccc(COc2ccccc2Cl)c1	0	0	?	?	0	?
S=C1SCCCN1Cc1ccc(Cl)cc1	-	0	?	-	-	?
O=C(Nc1cccc(Cl)c1)Nn1cnnc1	0	0	0	0	0	0
Cc1ccc(OCCNS(=O)(=O)c2ccc(N3CCCC3=O)cc2)cc1	0	0	5.8µM	?	0	6.5µM
O=C(CSCc1ccc(F)cc1)N1CCc2c([nH]c3ccccc23)C1c1ccc(F)cc1 (stereo not given)	-	-	18.4µM	-	0	18.4µM
CCOC(=O)/C(O)=C/c1ncc(C(F)(F)F)cc1Cl	0	0	?	0	0	23µM
S=C(NCc1ccccc1)Nc1ccc(Cl)cc1	0	?	?	0	0	0
Nc1nc(N)nc(-c2cccc(Cl)c2)n1	0	0	0	?	0	?
O=C(COc1ccccc1[N+](=O)[O-])Nc1ccc(N2CCN(C(=O)c3cccs3)CC2)cc1	0	?	6.5µM	18µM	0	4.6µM
O=C(c1ccc(CS(=O)c2ccccc2Cl)o1)N1CCN(c2ccccc2F)CC1 (stereo not given)	-	-	1.3µM	-	0	1.3µM
COc1ccc(-c2cc(NC(C)=O)c3ncc(-c4ccc(OC)c(OC)c4)n3c2)cc1OC	-	0	14.6µM	-	-	18.4µM
COc1cc(C(=O)Nc2nc(C)c(Cc3ccc4c(c3)OCO4)s2)cc(OC)c1OC	0	0	2.1µM	?	0	1.3µM
C1=CC2=NC34CCCCC3CC3=C(CCCC3)N4C2=CC1=NC1CCCCC1 (stereo not given)	0	-98	5.2µM	-	-	5.2µM
COc1ccc(C)cc1Cn1c(S(C)(=O)=O)nc2ccccc21	0	0	21µM	0	0	16µM
COc1ccc(/C=C(\C#N)c2nc3ccccc3n2C)c(OC)c1	-	-	?	-	0[12.3 µM]	?
O=C(COc1ccccc1)Nc1ccncc1Cl	0	0	0	?	0	0
O=C(c1ccc2c(c1)N(Cc1cccc(Cl)c1)C(=O)c1ccccc1S2=O)N1CCN(c2cccc(C(F)(F)F)c2)CC1 (stereo not given)	-	-	10µM	-	0	16µM
CCN(CC)S(=O)(=O)c1cc(C(=O)Oc2cccc(-c3cnc4ccccc4n3)c2)ccc1Br	0	0	18µM	?	0	?
COc1cc(C2NC(=O)NC(C)=C2C(=O)Nc2cc(C)cc(C)c2)ccc1O (stereo not given)	-	-	?	-	-	0
CCOc1ccc(N(CC(=O)N2CC=C(c3ccccc3)CC2)S(=O)(=O)c2c(C)noc2C)cc1	0	0	?	?	0	?
COc1ccc(-c2csc(NC(=O)COC(=O)c3ccco3)n2)cc1	0	0	?	?	0	23µM
COc1ccc(C(=O)NC2CCN(C(=O)Nc3ccccc3Cl)CC2)cc1	0	0	0	0	0	0
CC(=O)c1c(CSc2ccccc2)oc2ccc(O)c(CN(C)C)c12	0	-85.1	?	0	-	23.1µM
CC1(C)CC2(CC(c3cccs3)c3cc(Cl)c(O)cc3O2)NC(=S)N1 (stereo not given)	0	0	7.31µM	0	0	8.2µM
O=C(COC(=O)/C(=C/c1cccs1)c1cccs1)NC(c1ccccc1)c1ccccc1	0	0	16µM	0	0	16µM
